# Screening results deposited in PubChem by National Center for Advancing Translational Sciences (NCATS).
# p53 reactivator – mutant p53 re-activation in reporter cells | H1299 p53-A138V BP100-luciferase reporter, luminescence, 24 h | Potency, µM (top dose mostly 92.2 µM), for inactives: at the highest dose activity change, positive = activation, most hits filed as activators | 320,000 tested, 0.063% active | AID 504706; further: potency means the concentration at half of the fitted maximal effect; % of control where 0% means no effect; nearly all actives have a fitted effect of over 45% in size
#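 p53-null H1299 cells stably carrying temperature-sensitive p53-A138V and a BP100-luciferase reporter were pinned with compounds (4-point, 1:5 series) and held 24 hrs at 37 deg C. Luminescence was read 10 min after detection reagent.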
# IL2 activator – activates IL-2 in a cell-based reporter assay; IL-2 activation reporter assay, cell-based qHTS; stimulated with anti-CD3/CD4/CD28 beads; in transgenic mouse T cells; activation, % (series mostly up to about 46 µM); 360,000 tested, 0.065% active; in the data active means activation above about 50%; inconclusive means mostly about 30% to 49%; further: 0% is about no effect
#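 Unstimulated transgenic mouse T cells, 750 per well, received compound and, after 60 minutes, anti-CD3/anti-CD4 bead plus anti-CD28 stimulation. EGFP and DsRed were quantified after 18 hours.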
# BRCA1 expr act – activators of BRCA1 expression | MCF7-BRCA1-FFLuc reporter, luminescence, 48 h; response scale: scaled: vehicle 0%, 10 µM genistein 100% | Potency, µM (top dose mostly 46.1 µM), without a hit: top-dose activation, hits mostly activators | 380,000 tested, 1.1% active | AID 624202; further: potency means the concentration at half of the fitted maximal effect; nearly all actives have a fitted effect of over 80% in size
#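 Compounds are tested at multiple concentrations on MCF7 BRCA1-luciferase reporter cells seeded at 2000 per well; after 48 h, a single luminescence end-point is taken and curves fitted to the normalized data.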
# uPA surface inh – cell surface uPA generation inhibition; 330,000 tested, 0.31% active; Potency, µM (highest dose often 38.3 µM), inactives show at the top dose activity change, negative = inhibition, usual class: inhibitors; AID 540303; cell surface uPA generation assay, qHTS; active means well fitted inhibition curve with a large enough effect; inconclusive means small, poorly fitted or top-dose-only effect; inactive means no such curve, though single readings can be large or run the other way; tested in mouse RAW 264.7 cells; further: potency means the concentration at half of the fitted maximal effect; on the % scale 0 is the no-effect control and ±100 the full control effect; nearly all actives have a fitted effect of over 55% in size
# TCR activator – T cell receptor activation. AID 504894. 330,000 tested, under 10 active. primary human leukocytes, anti-CD3, IL-2 HTRF, 48 h. Potency, µM (top dose mostly 9.22 µM), for inactives: at the top dose activation of IL-2 secretion, usual class: activators; further: % of control where 0% means no effect
#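 IL-2 produced over 48 hr by a-CD3 bead-stimulated primary human leukocytes exposed to compounds was detected with a homogeneous time-resolved FRET immunoassay, 665nm acceptor signal after 320nm excitation.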
# * marks the source's active call; other numbers are inactive results; ? = inconclusive; . = no result shown; [ ] = another dose, or the depositor's remark. Hits are enriched below; roughly 1.4% of the tested compounds scored in any of these assays. Unless noted, the call rests on the fitted dose curve; in most records, active means well fitted curve in the direction sought with a large enough effect; inconclusive means small, poorly fitted or top-dose-only effect, or another doubt; inactive means no such curve, though single readings can be large; an effect the other way counts as inactive or inconclusive.
SMILES,p53 reactivator,IL2 activator,BRCA1 expr act,uPA surface inh,TCR activator
O=C(Cc1ccccc1)NCC(=O)OCC(=O)c1ccc2ccccc2c1,.,.,-13%,.,.
Cc1oc2c(c1C(=O)N1CCC(C)CC1)C(=O)c1ccccc1C2=O,-20%,-4,-87%,10µM*,3%
CCCC(=O)Nc1nc(C)c(-c2csc(Nc3ccccc3OC)n2)s1,1%,0,0%,-7%,2%
CCN(CC)CCOC(=O)c1ccc(NC(=O)c2cc3cc(OC)ccc3oc2=O)cc1,.,.,8%,.,.
CCN(CC)C(=O)C(=O)Nc1ccc(F)c(Cl)c1,6%,0,8.9µM*,1%,2%
O=C(Cc1ccccc1)Nc1nc2ccccc2s1,24%,1,10µM*,0%,-3%[46.1 µM]
CCCCOc1ccc(C2(C)CC(=O)NC2=O)cc1 (centres undefined),16%,1,13µM*,-4%,-11%
CCCCc1ccc(CC(=O)NO)cc1,.,.,-9%,.,.
Cc1ccc(CSc2nnc(-c3ccccn3)n2C)cc1,?,-1,?,-3%,1%
Cc1noc(C)c1COc1ccc(C(=O)NNC(=O)c2ccccc2F)cc1,7%,0,-19%,2.8µM*,14%
Cc1ccc(CSc2ccc(-c3cccs3)nn2)cc1,?,-1,?,1%,-4%[46.1 µM]
CCn1c(SC(C)C(=O)NCc2ccco2)nnc1-c1ccccc1 (centres undefined),.,.,0%,.,.
Nc1nn(-c2ccccc2)c(N)c1N=Nc1ccc2c(c1)OCO2,?,-2,-13%,-3%,-2%[46.1 µM]
O=C(Cc1ccc(Cl)cc1)Nc1ccncc1,-4%,0,-40%,-3%,2%
O=C(CCl)N=c1sccn1Cc1cccc2ccccc12,-11%,-1,-82%,0.22µM*,3%
Nc1nonc1-c1noc(CCCN2C(=O)c3ccccc3C2=O)n1,18%,-2,4.5µM*,5%,4%
O=C(CSc1nnc(-c2ccccc2Cl)o1)Nc1ccccn1,-4%,-2,-42%,10µM*,4%
Nc1nc(N)c2snnc2n1,.,.,16%,.,.
OCCc1ccc(O)c(-n2nc3ccccc3n2)c1,27%,1,11µM*,-1%,2%
COc1ccc(NC(=O)NCc2ccc3c(c2)OCO3)cc1,-2%,-3,26%,-1%,-3%
CCN=C1S/C(=C\c2cn(CC)c3ccccc23)C(=O)N1CC,7%,-4,-6%,-4%,-4%[46.1 µM]
Oc1[nH]c2ccccc2c1N=Nc1ccc(F)cc1,?,191*,14%,4%,-4%
O=C(NCc1ccc2c(c1)CCO2)Nc1ccccc1,8%,-2,1.8µM*,-4%,-6%
CC(C)(C)c1ccc(/C=C/C(=O)NC2=NCCS2)cc1,11%,0,?,2%,4%
O=C(CNC(=O)c1cccc(F)c1)N/N=C/c1ccc([N+](=O)[O-])s1,20%,0,-73%,10µM*,-2%
SMILES,p53 reactivator,IL2 activator,BRCA1 expr act,uPA surface inh,TCR activator
CCOc1ccc(NC(=O)Cn2c(=O)n(Cc3ccc(C(=O)NCc4ccc(C)cc4)cc3)c(=O)c3ccccc32)cc1,.,.,8%,.,.
CCOC(=O)/C(C#N)=C\c1ccc(CC)s1,15%,0,25%,0%,2%
COc1cccc(NC(=O)N2CCc3ccccc3C2)c1,3%,1,11µM*,0%,-2%
O=c1/c(=C\c2ccc(O)cc2)sc2nc(-c3ccccc3)c(-c3ccccc3)n12,-3%,99*,35%,0%,-11%
CCc1cc2c(=O)n(-c3ccccc3)cnc2s1,3%,1,18µM*,-7%,3%
Cc1ccc(/C=N/Nc2ccccn2)s1,?,-4,11µM*,-2%,1%
CCN1CCN(C(=O)c2ccc3c(c2)N(Cc2ccc(Cl)cc2)C(=O)c2ccccc2S3=O)CC1 (centres undefined),.,.,-20%,.,.
COc1ccc(C(=O)O/N=C(\N)c2ccc(OC)c(OC)c2)cc1,?,1,13µM*,-20%,-2%
O=C1CCCN1CCCN=c1c([N+](=O)[O-])nn(-c2ccc(Cl)cc2)n1O,27%,-5,-29%,-16%,4%
COC(=O)N1C(=O)[C@@](c2ccccc2)(C2CCCCC2)N1C(=O)OC,.,0,-21%,8.9µM*,-6%
c1ccc2oc(-c3ccn[nH]3)cc2c1,10%,-2,4.5µM*,-4%,5%
Clc1cccc(CNc2ccn3nc(-c4cccc(Cl)c4)cc3n2)c1,.,0,72%,.,.
Cc1ccc(CNC(=O)C2CCN(c3nc4ccccc4n(C)c3=O)CC2)cc1,.,.,5%,.,.
Cc1ccc(NC(=O)Nc2cccnc2)cc1Cl,12%,-2,13µM*,-1%,-2%
COc1ccc(Cl)cc1NCc1nnc2n1CCCCC2,.,.,76%,.,.
Cc1cc(-c2nc(-c3ccc(C(C)(C)C)cc3)no2)no1,20%,0,7.1µM*,11%,2%
O=C(CCc1ccccc1)n1nc(-c2ccco2)nc1SCc1ccccc1,?,-1,10µM*,?,-6%
CCOC(=O)c1ccc(OCC2c3cc(OC)c(OC)cc3CCN2C(=O)c2ccc(S(=O)(=O)N3CCCC3)cc2)cc1 (centres undefined),.,.,-11%,.,.
CC(=O)C[n+]1cccc2cc(Cl)ccc21,.,.,-18%,.,.
Cc1c2ccccc2nc2c(F)c(N(C)C)c(F)c(F)c12,?,13,13µM*,-3%,-3%[46.1 µM]
CCCCN(CCCC)c1ncnc2nc[nH]c12,-4%,1,-21%,-11%,4%
CCOC(=O)c1oc2ccc(CNCCO)c(Cl)c2c1C,27%,-3,11µM*,6%,2%
Cc1ccc(S(=O)(=O)N2CCN(c3nc(-c4ncccn4)nc4ccccc34)CC2)cc1,.,.,10%,.,.
O=C(NCc1ccc2c(c1)OCO2)Nc1ccc(Cl)cc1,-21%,-1,11µM*,-16%,0%
Cn1ccc2cc(S(=O)(=O)N3CCCN(C(=O)Nc4ccccc4Br)CC3)ccc21,.,.,-4%,.,.
O=C(NCCCCNC(=O)c1ccc(F)cc1)c1ccc(F)cc1,-2%,0,-17%,5%,.
CCOc1ccccc1CNS(=O)(=O)c1ccc(-c2coc(C)n2)cc1,.,.,-21%,.,.
COc1ccc2c(CC(=O)OCC(=O)N3CCc4ccccc43)coc2c1,-2%,3,11%,3%,.
CN1CCN(C(=S)NC(=O)c2ccc(C(C)(C)C)cc2)CC1,-3%,1,1%,-2%,-4%[46.1 µM]
